# pKd: −log10 of the molar value.
# How the values were obtained:
# PIK4CB = tested on: T1, PIK4CB
# T1 construct: gene PI4KB
# PIP5K2C = tested on: T2, PIP5K2C
# T2 construct: gene PIP4K2C
# PCTK1 = tested on: T3, PCTK1
# T3 construct: gene CDK16
# PKAC-beta = tested on: T4, PKAC-beta
# T4 construct: gene PRKACB
# PCTK3 = tested on: T5, PCTK3
# T5 construct: gene CDK18
# PCTK2 = tested on: T6, PCTK2
# T6 construct: gene CDK17
# 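Also: kd values determined as follow-up on hits from a single-replicate KINOMEscan panel screen.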
smiles,measurement,setting,value
Cc1ccc(NC(=O)Nc2ccc(Cl)c(C(F)(F)F)c2)cc1-c1ccc(C(=O)Nc2ccncc2)cc1 [GSK1398470],pKd,PDGFRB,6.57
CN1c2ccc(-c3ccc(C(N)=O)cc3)cc2-c2[nH]ncc2S1(=O)=O,pKd,PIP5K1C,5.19
Cn1cnc2c(N)ncnc21 [SKF-97623],pKd,PDGFRA,< 5.00
COc1ccc(Nc2nccc(NCCNC(=O)Nc3cc(C)ccc3C)n2)cc1 [GSK1379899],pKd,PIK3C2B,< 5.00
same,pKd,PIK3CA,< 5.00
CCc1ccc(-c2ccc3c(c2)-c2n[nH]cc2S(=O)(=O)N3C)cc1,pKd,PIKFYVE,< 5.00
Cc1c(Cn2c3ccccc3n3c(=O)cc(N4CCOCC4)nc23)cccc1C(F)(F)F [GSK2306394],pKd,PIK3CB,6.17
same,pKd,PIK4CB,< 5.00
same,pKd,PKN1,< 5.00
CCn1c(-c2c(N)noc2C)nc2cnccc21 [SB-737856],pKd,PIK3CB,< 5.00
Nc1nccc(-c2c(-c3ccc(F)cc3)ncn2C2CCN(Cc3ccccc3)CC2)n1 [SB-219980],pKd,PIP5K2C,7.03
Cc1c(Cn2c(C)c(C)n3c(=O)cc(N4CCOCC4)nc23)cccc1C(F)(F)F [GSK2328680],pKd,PIK3CB,7.80
same,pKd,PIK3CD,6.21
same,pKd,PLK2,< 5.00
Cc1ccc(NC(=O)c2ccc(Cl)cc2)cc1-c1ccc(C(=O)Nc2ccncc2)cc1 [GSK1398467],pKd,PDGFRB,8.01
CNc1nc(-c2ccc3c(N)n[nH]c3c2)cc(N2C[C@@H](C(=O)Nc3ccccc3)CC[C@H]2C)n1 [GSK2298859],pKd,PDPK1,8.77
Cc1cnc(N)c(/C=C/c2cncc(C(=O)NCCc3ccc(Cl)cc3Cl)c2)c1.Cl [GSK190937],pKd,PDGFRA,7.41
same,pKd,PDGFRB,6.85
COc1cccc(NC(=O)Nc2ccc(C)c(-c3ccc(C(=O)Nc4ccncc4)cc3)c2)c1 [GSK1398474],pKd,PDGFRB,7.40
same,pKd,PIK3C2B,< 5.00
same,pKd,PIK3CA,< 5.00
same,pKd,PIK3CG,< 5.00
CC[C@@H]1CO[C@H](C(=O)Nc2ccccc2)CN1c1cc(-c2ccc3c(N)n[nH]c3c2)nc(NC)n1 [GSK2376236],pKd,PDPK1,8.77
same,pKd,PKN1,< 5.00
Cc1nccc(-c2c(-c3ccc(F)cc3)ncn2CCCN2CCOCC2)n1.Cl [SB-282975],pKd,PHKG2,< 5.00
Fc1ccc(-c2nc3n(c2-c2ccncc2)CCS3)cc1 [GI98581],pKd,PIK3C2B,< 5.00
same,pKd,PIK3CA,< 5.00
same,pKd,PIK3CG,< 5.00
O=c1cc(N2CCOCC2)nc2n(Cc3ccccc3F)ccn12 [GSK2297428],pKd,PIK3CB,6.74
COc1ccc(Nc2nccc(N3CCC(NC(=O)C(C)c4ccc(Cl)cc4)CC3)n2)cc1 (stereo not shown) [GSK1379812],pKd,PCTK1,< 5.00
O=C1NC(=O)C(c2ccc(Cl)cc2)=C1Nc1cccc(Cl)c1 [SB-317651],pKd,PIK3CB,6.80
same,pKd,PKAC-beta,< 5.00
Cc1ccccc1Cn1ccn2c(=O)cc(N3CCOCC3)nc12 [GSK2269905],pKd,PIK3CB,7.57
NS(=O)(=O)c1cccc(N/C=C2\C(=O)Nc3ccc(S(=O)(=O)Cc4c(Cl)cccc4Cl)cc32)c1 [GSK398099],pKd,PIK4CB,5.92
CNCc1ccc2nc(NC(=O)c3ccc(C(C)(C)C)cc3)cn2c1,pKd,PIK3C2B,< 5.00
same,pKd,PIK3CA,< 5.00
O=C(Nc1n[nH]c2cc(-c3ccsc3)ccc12)C1CC1 [SB-732932],pKd,PDGFRB,6.15
Cc1ccc(NC(=O)Nc2ccc(Cl)cc2)cc1-c1ccc(C(=O)Nc2ccncc2)cc1 [GSK1398472],pKd,PDGFRB,7.07
CC(=O)c1c(C)c2cnc(Nc3ccn(C)n3)nc2n(C2CCCC2)c1=O,pKd,PCTK3,< 5.00
same,pKd,PIP5K2C,6.96
Cc1ccc(NC(=O)Nc2ccccc2)cc1-c1ccc(C(=O)Nc2ccncc2)cc1 [GSK1398471],pKd,PDGFRB,7.55
CNC(=O)c1ccc(C)c(-n2c(C)cc(OCc3ccc(F)cc3F)c(Br)c2=O)c1,pKd,PRKCI,< 5.00
Cc1ccc(NC(=O)Nc2ccccc2F)cc1-c1ccc(C(=O)Nc2ccncc2)cc1 [GSK1398477],pKd,PDGFRB,7.33
O=c1cc(N2CCOCC2)nc2n(Cc3cccc(Cl)c3Cl)c3ccccc3n12 [GSK2299009],pKd,PIK3CB,6.07
O=C(Nc1n[nH]c2nc(-c3ccco3)c(Br)cc12)C1CCN(Cc2ccccc2)C1.O=C(O)[C@H](O)[C@@H](O)C(=O)O (stereo not shown) [SB-742034],pKd,PCTK1,6.82
same,pKd,PCTK2,6.62
CS(=O)(=O)Cc1ccc(Nc2nccc(-c3c(-c4cccc(NC(=O)C5CCCCC5)c4)nn4ncccc34)n2)cc1 [GSK350559],pKd,PDGFRB,7.13
same,pKd,PIP5K1C,< 5.00
same,pKd,PIP5K2C,7.22
